Measured values reported in PubChem BioAssay (NCATS).
Results filed as inconclusive are left out. Unmarked numbers belong to inactive results. The call rests on the fitted dose curve; in most records, active means well fitted inhibition curve with a large enough effect; inconclusive means small, poorly fitted or top-dose-only effect; inactive means flat fitted curve, though single readings scatter.

These molecules were tested against Aldehyde dehydrogenase, mitochondrial (Homo sapiens) (UniProt P05091) (assay: qHTS for Inhibitors of the Aldehyde Dehydrogenase Family (ALDH2) Primary screen (AID 2061308;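 further: plate controls were vehicle for no effect and reference inhibitor for full effect; nearly all actives have a fitted effect of over 55% in size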)). Conditions: ALDH2 enzyme inhibition qHTS, 1536-well; series mostly up to 56 µM; activity change, negative = inhibition: at the top concentration.

SMILES | activity change, negative = inhibition
O=C(OC[C@H]1O[C@H](O[C@]2(CO)O[C@H](CO)[C@@H](O)[C@@H]2O)[C@H](O)[C@@H](O)[C@@H]1O)c1ccccc1 | 3.84% [at 28 µM]
CC1(C)OC(=O)CC(O)C2(C)C1CC(=O)C1(C)C2C(O)CC2(C)C(c3ccoc3)OC(=O)C3OC321 (stereo not given) | -0.822% [at 28 µM]
Nc1nc2c(cnn2CCCc2ccc(O)cc2)c2nc(-c3ccco3)nn12 | -2.17%
C/C=C1/[C@H](O[C@@H]2O[C@H](CO)[C@@H](O)[C@H](O)[C@H]2O)OC=C(C(=O)OC)[C@H]1CC(=O)OCCc1ccc(OC(=O)C[C@@H]2C(C(=O)OC)=CO[C@@H](O[C@@H]3O[C@H](CO)[C@@H](O)[C@H](O)[C@H]3O)/C2=C/C)cc1 | 6.76% [at 16.9 µM]
C=C1C(O)CC2C(C(=O)O)=COC(OC3OC(CO)C(O)C(O)C3OC(=O)/C=C\c3ccc(O)cc3)C12 (stereo not given) | -11.2% [at 28 µM]
COc1cc(/C=C/C(=O)OC(C)(C)C(OC2OC(CO)C(O)C(O)C2O)C(=O)OCc2ccc(OC3OC(CO)C(O)C(O)C3O)cc2)ccc1O (stereo not given) | -2.54% [at 16.9 µM]
Cc1c(-c2ccc3c(c2)OCO3)oc2ccc(C(O)C(C)O)cc12 (stereo not given) | 4.81%
C=CC1C(OC2OC(CO)C(O)C(O)C2O)OC=C(C(=O)OC)C1CC1CC(=O)CC(CCc2ccc(O)cc2)O1 (stereo not given) | -12.3% [at 16.9 µM]
COc1ccc(C)c2sc(NC(=O)c3ccncc3)nc12 | -15.2%
O=C(/C=C/c1ccccc1)O[C@@H]1[C@@H](CO)O[C@@](CO)(O[C@H]2O[C@H](CO)[C@@H](O)[C@H](O)[C@H]2O)[C@H]1O | -6.96% [at 28 µM]
C=CCC1=C[C@]2(OC)[C@H](C)[C@@H](c3ccc(OC)c(OC)c3)O[C@]2(OC)CC1=O | 2.76%
C=C1CC[C@H]2[C@@](C)(CCC(O)[C@@]2(C)CO)[C@@H]1C/C=C(/C(=O)O)C(O)CO (stereo not given in full) | -1.62%
O=C(/C=C/c1ccccc1O)O[C@@H]1O[C@H](CO)[C@@H](O)[C@H](O)[C@H]1O | -4.71%
C=C1CC[C@H]2[C@@](C)(CCC(O)[C@@]2(C)CO)[C@@H]1CCC1=CCOC1=O (stereo not given in full) | 2.66%
Fc1ccc2nc(CCC#Cc3ccccn3)cn2c1 | 1.37%
CC(=O)c1c(C)cccc1O[C@@H]1O[C@H](CO)[C@@H](O)[C@H](O)[C@H]1O | -8.67%
O=C(OC[C@H]1O[C@@H](Oc2ccccc2COC(=O)C2(O)C=CCCC2O)[C@H](O)[C@@H](O)[C@@H]1O)c1ccccc1 (stereo not given in full) | -9.13% [at 28 µM]
COc1cc([C@H]2OC[C@]3(OC(C)=O)[C@@H](c4ccc(O[C@@H]5O[C@H](CO)[C@@H](O)[C@H](O)[C@H]5O)c(OC)c4)OC[C@H]23)ccc1O | 4.69% [at 16.9 µM]
COc1cc(/C=C/C=O)cc(OC)c1O[C@@H]1O[C@H](CO)[C@@H](O)[C@H](O)[C@H]1O | -3.4%
C[C@@H]1C[C@H]2OC(=O)[C@@]3(C)CCC[C@](C)(C23)[C@@]1(O)CCC1=CC(=O)OC1O (stereo not given in full) | 2.28%
COc1cc([C@H]2OC[C@](O)(Cc3ccc(O[C@@H]4O[C@H](CO)[C@@H](O)[C@H](O)[C@H]4O)c(OC)c3)[C@@H]2CO)ccc1O | -4.22% [at 28 µM]
CC(CCc1ccc(O)cc1)O[C@@H]1O[C@H](CO[C@@H]2OC(CO)[C@H](O)[C@H]2O)[C@@H](O)[C@H](O)[C@H]1O (stereo not given in full) | 3.44% [at 28 µM]
Fc1ccc(CN2CCC(Nc3ccc(C(F)(F)F)nn3)CC2)cc1F | -4.73%
COc1cc(C2Oc3c(OC)cc(CCCO)cc3C2CO)ccc1O (stereo not given) | -7.15%
CC1(C)C=Cc2c(ccc3c2[N+]([O-])=C2C3(O)CC34NC(=O)C5(CCCN5C3=O)CC4C2(C)C)O1 (stereo not given) | 0.609% [at 28 µM]
CC1=C2C[C@H]3OC(=O)[C@H](O)[C@@]4(O)[C@@H](C)[C@@H](O)[C@H](O)C([C@@]2(C)[C@H](O)[C@@H](O)C1)[C@@]34C (stereo not given in full) | -6.16%
CC(C)S(=O)(=O)N[C@H]1CCOC[C@@H]1c1ccc(-c2ccc(C#N)s2)cc1 | -9.77%
O=C(/C=C/c1ccc(O)c(O)c1)O[C@H]1[C@@H]2C=CO[C@@H](O[C@@H]3O[C@H](CO)[C@@H](O)[C@H](O)[C@H]3O)[C@@H]2[C@@]2(CO)O[C@@H]12 | -8.72% [at 28 µM]
CC(CO[C@@H]1O[C@H](COC(=O)/C=C/c2ccc(O)c(O)c2)[C@@H](O)[C@H](O)[C@H]1O)C1(O)COC(=O)C1 (stereo not given in full) | -1.74% [at 28 µM]
CC1(C(=O)O)CC[C@]2(C(=O)OC3OC(CO)C(O)C(O)C3O)CC[C@]3(C)C(=CCC4[C@@]5(C)CC[C@H](OC6OCC(O)C(O)C6OC6OC(CO)C(O)C(O)C6O)C(C)(C)C5CC[C@]43C)C2C1 (stereo not given in full) | 5.53% [at 16.9 µM]
